Source: PubChem BioAssay
ATG4B inh = blocks human ATG4B protease cleavage of LC3 substrate; inhibition, % at 8.33 µM; AID 504462; Q9Y4P1; ATG4B cleavage of LC3-PLA2, NBD-HPC fluorescence, 1 h; hit rate 0.51% among 340,000; in the data active = inhibition above about 40%
Target sequence (Q9Y4P1 whole entry, looked up): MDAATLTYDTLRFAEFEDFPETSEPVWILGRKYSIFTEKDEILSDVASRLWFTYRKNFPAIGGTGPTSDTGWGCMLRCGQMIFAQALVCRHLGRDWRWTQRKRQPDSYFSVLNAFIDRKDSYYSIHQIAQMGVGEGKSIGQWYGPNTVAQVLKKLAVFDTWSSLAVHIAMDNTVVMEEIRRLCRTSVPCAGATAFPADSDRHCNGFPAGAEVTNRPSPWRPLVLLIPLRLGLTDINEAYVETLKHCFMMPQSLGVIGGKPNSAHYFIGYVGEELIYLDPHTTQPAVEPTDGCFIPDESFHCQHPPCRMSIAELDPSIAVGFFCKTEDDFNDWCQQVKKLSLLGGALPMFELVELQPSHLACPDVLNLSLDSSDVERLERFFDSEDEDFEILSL
Myeloid diff MLP = compounds promoting myeloid differentiation; ER-HoxA9 myeloid progenitors, lysozyme-GFP differentiation, flow cytometry; calls only at 10 µM; hit rate 1% among 360,000;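 active = normalized GFP-positive differentiation at or above the plate's own cutoff, the solvent-only control mean plus 3 SD; inconclusive = no clear call, values can overlap the other calls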;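 also: cells exposed to compound for four days before flow analysis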
CHRM1 agonist = activates human CHRM1 receptor; AID 588814; CHO-K1 hM1, Fluo-8 calcium fluorescence, agonist mode; 0% DMSO, 100% acetylcholine EC100; P11229; activation, % at 3 µM; hit rate 0.33% among 360,000;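 active = activation above the run's mean compound activation plus 3 SD, cut at about 16% in these data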;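 also: peak over basal fluorescence ratio within a 140 s kinetic read after compound addition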
M1 PAM = human CHRM1 positive allosteric modulation | CHO-K1 hM1, Fluo-8 calcium fluorescence, ACh EC20; 0% = ACh EC20, 100% = maximal ACh | AID 588819 | hit rate 0.088% among 360,000 | P11229 | activation, % at 3 µM; in the data active = activation above about 19%, passing the limit was not always enough
SKN-1 inh = C. elegans SKN-1 inhibition. AID 624304. C. elegans VP596 Pgst-4::GFP/RFP ratio, acrylamide-induced, 24 h. inhibition, % at 21.8 µM. hit rate 0.49% among 360,000;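 active = interference check ratio from 0.5 to 1.5 plus GFP to RFP signal ratio inhibition reaching or exceeding a fixed threshold, cut at about 30% in these data, passing the limit was not always enough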
M1 antag = human CHRM1 antagonism. P11229. CHO-K1 hM1, Fluo-8 calcium fluorescence, ACh EC80 antagonist. inhibition, % at 3 µM. hit rate 1.3% among 360,000. AID 588852;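 active = percent inhibition above its own plate's cutoff, namely the mean of that plate's compound wells plus 3 SD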;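 also: peak over basal fluorescence ratio during 140 s after agonist addition; 0% = ACh EC80 plus DMSO and 100% = DMSO alone without agonist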
The depositor's hits bear a star; i = inactive; ? = inconclusive; / = no result given; + = active, no number. A selection: hits, their analogues and other compounds. The true share with any hit is near 3.5%.

SMILES	ATG4B inh	Myeloid diff MLP	CHRM1 agonist	M1 PAM	SKN-1 inh	M1 antag
Cc1nc2ccc(S(=O)(=O)Nc3cc(-c4nc5cccnc5s4)ccc3C)cc2s1	-34.1	i	-4.7	-7.5	10.3	7.0
CC(=O)c1ccc(NC(=O)NC2CCCc3ccccc32)cc1 (stereo not drawn)	39.9	i	0.1	2.0	0.3	-1.3
COc1ccc(-c2nc(-c3ccc(Br)o3)no2)cc1	-6.4	i	-2.7	12.8	-9.1	0.6
COC(=O)C1CCN(C(=O)c2ccc(OC3CCN(Cc4ccccn4)CC3)cc2)CC1	4.9	i	-7.7	1.1	18.6	3.7
O=C(Nc1cc(S(=O)(=O)N2CCOCC2)ccc1OCC(F)(F)F)C1=COCCO1	-5.0	i	3.1	16.3	4.8	-8.3
CCCCOC(=O)c1[nH]c2c(c1C)C(=O)CC(c1cc(OC)c(OC)c(OC)c1)C2 (stereo not drawn)	-4.5	+	-2.7	-15.7	12.5	22.3
COc1ccc(S(=O)(=O)CCC(=O)N2CCN(c3ccc([N+](=O)[O-])cc3)CC2)cc1	-5.5	i	0.2	-18.9	2.6	48.0*
NS(=O)(=O)c1cccc(NC(=O)c2cccc(S(=O)(=O)N3CCCCCC3)c2)c1	-13.6	i	-4.1	7.7	6.5	-14.3
CN(CCc1ccccn1)Cc1ccc(Cl)cc1Cl	9.3	+	-14.7	-7.5	1.7	10.0
COc1ccc(N2C(=O)/C(=C/c3ccc([N+](=O)[O-])cc3)C=C2c2ccccc2)cc1	2.7	+	1.9	19.2	39.6*	-13.9
CN1CCN(C(=O)c2ccccc2NC(=O)c2cccs2)CC1	-10.5	i	-1.5	-14.5	-2.0	+
CN(C)c1oc(-c2ccco2)nc1C#N	-2.7	i	-1.7	-5.9	59.2*	21.2
Cc1ccc(NS(=O)(=O)c2cccc3nsnc23)cc1C	2.0	i	-7.5	-26.4	1.5	39.8*
COc1ccc(C(=O)c2coc3ccc(O)c(CN4CCCCC4)c23)cc1	-0.8	+	-10.1	9.7	4.9	-15.3
O=C(/C=C/c1ccc(Cl)cc1)Nc1ccc(CN2CCOCC2)cc1	5.8	i	-6.6	8.8	63.2*	-5.9
O=[N+]([O-])c1nn(-c2ccccc2)n(O)c1=NC1CCN(Cc2ccccc2)CC1	-3.1	?	-8.1	-7.0	-8.5	21.9
Cc1ccc(CC(=O)Nc2cccc(C(=O)Nc3c(C)n(C)n(-c4ccccc4)c3=O)c2)cc1C	/	i	-4.4	-5.2	13.1	-3.2
O=C(NCCN1C(=O)S/C(=C\c2ccccc2)C1=O)c1cc(S(=O)(=O)N2CCOCC2)c(Cl)cc1Cl	-15.7	i	-4.0	-6.3	-0.2	43.3*
Cc1ccc(-n2cc(-c3ccccc3)c3c(N4CCOCC4)ncnc32)cc1	1.4	i	-2.7	-12.3	-0.8	43.0*
C=CCN(c1ccccc1OC)S(=O)(=O)c1cccc(C(=O)OCC(=O)c2c(N)n(C)c(=O)n(C)c2=O)c1	-18.3	i	-2.7	-21.2	13.9	31.4*
Cn1nc(C(F)(F)F)c(-c2cccc(C(F)(F)F)c2)c1NC(=O)c1ccco1	-12.9	i	-8.0	6.1	10.4	-5.2
COc1cccc(C(O)c2nc(-c3ccccc3OC)cs2)c1 (stereo not drawn)	/	i	-4.0	1.5	5.2	-10.0
CCOC(=O)N1CCN(C2OC(=O)c3ccccc32)CC1 (stereo not drawn)	-3.0	i	25.1*	2.1	-35.8	-19.1
N#CCC(=O)Nc1ccc(C(=O)OCC(=O)C23CC4CC(CC(C4)C2)C3)cc1	-6.2	+	1.3	-5.9	-6.8	20.9
O=C(c1ccccc1)N1CCN(C(=O)c2cccnc2)CC1	4.2	+	-1.9	8.9	5.3	-14.0
SMILES	ATG4B inh	Myeloid diff MLP	CHRM1 agonist	M1 PAM	SKN-1 inh	M1 antag
O=C1CCCC2=C1C(c1ccco1)Nc1ccc3ccccc3c12 (stereo not drawn)	8.3	+	0.7	4.4	-0.6	-4.3
C[C@H](NC(=O)c1nc[nH]c1C(=O)N1CCNCC1)C(=O)OC(C)(C)C	-4.1	i	-0.7	12.4	5.6	-10.3
CC(C)NC1(C(N)=O)CCNCC1	-0.8	i	-0.7	6.3	-0.8	-14.2
C=CCSc1nsc(NC(=O)Nc2ccc(F)cc2)n1	11.0	i	4.8	-12.6	8.3	30.7*
CCCCCCCCCc1conc1C(=O)/C=C/c1oc2c(c1C)CCC(C)C2 (stereo not drawn)	/	i	/	/	6.1	/
N#C/C(=C\c1ccc(OCc2ccccc2)cc1)C(=O)Nc1nc2c(s1)CCN(Cc1ccccc1)C2	12.8	i	-2.3	11.0	-10.0	-13.1
Cc1ccc(NC(=O)c2sc3ncn(CC(=O)N4CCN(c5ccccn5)CC4)c(=O)c3c2C)cc1Cl	-18.7	i	0.9	-22.6	4.4	63.1*
COc1ccccc1/C=C/CN1CCC(Oc2ccc(C(=O)N3CCCC3)cc2)CC1	19.9	i	-6.4	-23.4	-9.1	73.0*
CN(C)CCNC(=O)c1ccc2c(c1)NC(=O)c1ccccc1S2	-2.9	i	-9.0	7.2	10.8	-9.7
O=C(OCc1cn([C@H]2CN(Cc3cccs3)[C@@H](c3ccc(Cl)cc3)C[C@@H]2O)nn1)c1ccccc1	/	i	-2.0	12.6	-4.2	-13.4
Cc1cccc(Cc2c(C)nc3nc(SCC(=O)O)nn3c2C)c1	-1.0	i	-0.6	6.5	-3.2	1.2
CCOC(=O)c1cc(C#N)c(SC)nc1C	6.7	i	-2.7	8.9	-7.0	-13.1
COc1cc(C2NC(=O)c3ccccc3O2)ccc1OC(C)C (stereo not drawn)	5.1	+	0.3	12.5	6.4	-2.5
CC(C)CN1CCN(CCCOC(=O)Nc2cccc3ccccc23)CC1C (stereo not drawn)	-1.2	i	-7.1	-22.5	0.0	31.9*
O=C(Nc1ccc(Cl)cc1)Nc1nc(-c2ccccc2O)cs1	-9.3	i	8.6	-11.0	-5.1	35.3*
COc1ccc(-c2coc3c(C(=O)NCc4ccc(OC)c(OC)c4)cccc23)c(C)c1	/	i	3.2	-18.8	24.6	44.1*
CCOC(=O)c1c(C)c(C)n2c1NC(=O)C2	/	i	0.5	-1.7	46.4*	9.5
CN(C)CCNC(=O)c1ccc(COc2ccc(Cl)cc2Cl)cc1	2.8	i	-4.5	-14.0	5.3	31.4*
